This is part of a sample that, as a whole, favours compounds with a hit. Of some 83,000 tested, about 20% had one in any assay.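 A percent growth of 40 corresponds to 60% growth inhibition; 0 means no net growth; -100 means all cells died. Active threshold: below 10.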 A number with no mark means an inactive call. Activity calls are given as the source filed them.

This test deals with SK-MEL-5 melanoma. Briefly: NCI-60 one-dose screen, 48 h (100 = growth as untreated, 0 = no growth, -100 = all killed). The conditions noted are these: 10 µM unless noted.
`C#C[C@]1(O)CC[C@H]2[C@@H]3CC=C4c5sc(N(C)c6ccccc6)nc5CC[C@]4(C)[C@H]3CC[C@@]21C`: the growth was 87.3%. In the case of `CC(=O)c1c([Si](C)(C)C)c2cc(C#N)ccn2c1C(=O)c1ccc(Br)cc1`, the growth was 91.2%. To `O=C(CSc1nc2ccccc2c(=O)n1-c1ccc(Cl)c(Cl)c1)Nc1ccc(S(=O)(=O)Nc2ccc(Cl)nn2)cc1` belongs 100%; to `C#CCN(C)CCCOc1ccc(NCc2ccc(/C=C/C(=O)NO)cc2)cc1Cl`, -87.2% (active); to `O=C(NNc1nc2cc(F)cc(F)c2n2cccc12)c1cccnn1`, -31.3% (active). To `COc1ccc(/C(=N\NC(N)=S)c2ccc(Cl)cc2)cc1OC` belongs 21.9%; to `COc1ccc(-c2c(C(N)=O)c(N)n(Cc3nc4ccccc4[nH]3)c(=O)c2C#N)c(OC)c1`, 97.3%; to `Cc1cc(Br)ccc1-n1cc(C#N)c(N)c1C(=O)c1ccc(Br)cc1`, 95.7%. To `CN1CCN(Cc2ccc(NC(=O)c3cncc(C#Cc4cnc(N)nc4)c3)cc2C(F)(F)F)CC1` belongs 38%; to `CCOC(=O)c1c(NC(=O)c2ccc(C(F)(F)F)cc2)sc2c3c(ccc12)OCN(C)C3`, 94.7%; to `O=C1CSC(c2cn(-c3ccccc3)nc2-c2ccc(Cl)cc2)N1c1ccccc1` (stereo not given), 99.4%. With `COc1ccc(-c2c3c(cn2Cc2cccc(OC)c2)-c2oncc2CCC3)cc1`, the growth is 100%. The result for `C#C[C@]1(O)CC[C@H]2[C@@H]3CC=C4c5sc(Nc6ccc(C)cn6)nc5CC[C@]4(C)[C@H]3CC[C@@]21C` reads -93.1% (active); that for `CCCCCCOC(=O)c1cc(-c2ccc(F)cc2)nc2ccccc12`, 99.7%. To `CN1CCN(c2ccc(Nc3nc(NCCNS(=O)(=O)c4ccccc4)c4sccc4n3)cc2)CC1` belongs 97.4%; to `CN1CCN(Cc2ccc(NC(=O)c3cncc(C#Cc4cnc5ccc(O[C@@H]6CCOC6)nn45)c3)cc2C(F)(F)F)CC1`, -97.4% (active); to `CC(C)(C)Nc1nc2c(OCCc3ccccc3)cccn2c1-c1ccc([N+](=O)[O-])cc1`, 74.8%. To `N#Cc1c(-c2cccs2)cc(-c2cnccn2)nc1SCC(=O)N/N=C/c1ccc(Cl)cc1` belongs 101%; to `CN(C)CCCOc1ccc(C(=C(c2ccccc2)C2CCCC2)c2ccc(OCCCN(C)C)cc2)cc1`, -95.7% (active). Regarding `N#Cc1nc(-c2ccc(Cl)cc2)oc1N1CCC(S(=O)(=O)N2CCOCC2)CC1`, the growth is 98.1%.

With `CC(=O)C1=C(C)NC(NNc2ccccc2)=NC1c1ccc([N+](=O)[O-])cc1` (stereo not given), the growth was 98.7%. On to `COC(=O)c1ccc(NC2=C(Cl)C(=O)C(C)=C(C)C2=O)cc1`, for which the growth is 44.6%. The result for `C=C(C=O)[C@@H]1CC[C@]2(C(=O)O)CC[C@]3(C)C(CC[C@@H]4[C@@](C)(CCC#N)[C@H](C(=C)C=O)CC[C@]43C)[C@@H]12` (stereo not given in full) reads 26.3%; that for `CCOC(=O)C1=C(C)NC(C)=C(C(=O)OC(C)C)C1c1cccc(C#N)c1` (stereo not given), 99.6%.

`CC1(C)CC[C@]23CC[C@]4(C)[C@H](CC[C@@H]5[C@@]6(C)CC[C@H](NCO)C(C)(C)[C@@H]6CC[C@]54C)[C@H]2[C@H]1OC3`: the growth is 97.7%. To `COc1ccc(C(=NNS(=O)(=O)c2ccc(C)cc2)c2ccccc2)cc1OC` belongs 97.6%; to `COc1cccc2c1C=CC1(O2)Oc2cccc(OC)c2C=C1C` (stereo not given), 24.6%; to `Cc1csc(/N=C(N)/N=C(\N)c2cccnc2)n1`, 80.3%. The result for `Cc1ccc(/C=N/Nc2nc(Nc3ccccc3)nc(Nc3ccc(S(N)(=O)=O)cc3)n2)cc1` reads 76%; that for `CCCC[n+]1ccc(SCC(=O)n2ccc3ccccc32)c2ccccc21`, 85.8%. Turning to `O=[N+]([O-])c1ccc(NC(=S)NNC(=S)Nc2ccc(Br)cc2)cc1`, the growth is 92.7%.

As for `CCOP(=O)(OCC)OC[C@]12CCC(C)(C)CC1C1=CC[C@@H]3[C@@]4(C)CCCNC(C)(C)[C@@H]4CC[C@@]3(C)[C@]1(C)CC2` (stereo not given in full), the growth is 80.7%. The result for `CNC(=O)Nc1ccc(Nc2cc(-c3ccc(-n4cccn4)cc3)[nH]n2)c(C)c1` reads 97.7%; that for `O=C(CCCCCCNC(=O)c1csc(Br)n1)NO`, 17.7%. Regarding `NS(=O)(=O)c1ccc(Nc2nc(N/N=C/c3ccc4c(c3)OCO4)nc(Nc3ccccc3)n2)cc1`, the growth is 54.3%.

The values above are taken from PubChem BioAssay (NCI).
